Source: PubChem BioAssay (Tox21)
Records with an inconclusive call do not appear. Active and inactive are the calls of the source. The call rests on the fitted dose curve; in most records, active means well fitted curve in the direction sought with a large enough effect in the repeat runs; inconclusive means weak or mixed curves; inactive means no such curve, though single readings can be large; an effect the other way counts as inactive or inconclusive.

Columns and labels:
[1] = qHTS RealTime-Glo MT Cell Viability Assay in HEK293 cells - 32 hour (AID 1224868); further: top concentration of the series differs between compounds; nearly all actives have a fitted effect of over 50% in size
In short: (§1)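 Luminescence generated by NanoLuc from substrate produced by living HEK293 cells served as the viability signal. Each value reflects the reading at its stated time point during continuous 40 h compound exposure at 37 C.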

[2] = A CellTox Green Cytotoxicity Assay to monitor cytotoxicity in HEK293 cells - 0 hour (AID 1224869); further: nearly all actives have a fitted effect of over 50% in size
In short: (§2)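 Real-time, in one plate: 600 HEK293 cells/well with dead-cell DNA dye, pinned compound after 5 h, 37 C incubation over 40 h; viable cells give no appreciable fluorescence.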

[3] = qHTS RealTime-Glo MT Cell Viability Assay in HepG2 cells - 40 hour (AID 1224870); further: nearly all actives have a fitted effect of over 50% in size
In short: (§3)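 Real-time viability: cells seeded at 600 per well together with NanoLuc and cell-permeant prosubstrate, compounds added after 5 h incubation. Luminescence tracked at 0, 8, 16, 24, 32 and 40 h of exposure.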

[4] = A CellTox Green Cytotoxicity Assay to monitor cytotoxicity in HEK293 cells - 40 hour (AID 1224871); further: nearly all actives have a fitted effect of over 45% in size
In short: as §2

[5] = qHTS RealTime-Glo MT Cell Viability Assay in HEK293 cells - 16 hour (AID 1224872); further: top concentration of the series differs between compounds; nearly all actives have a fitted effect of over 50% in size
In short: as §1

[6] = qHTS RealTime-Glo MT Cell Viability Assay in HepG2 cells - 8 hour (AID 1224873); further: nearly all actives have a fitted effect of over 55% in size
In short: as §3

[7] = qHTS RealTime-Glo MT Cell Viability Assay in HEK293 cells - 40 hour (AID 1224874); conditions: RealTime-Glo luminescence, hits give low values; further: nearly all actives have a fitted effect of over 50% in size
In short: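 Kinetic, non-lysing viability readout. Seed HEK293 (600/well) with reagent, incubate 5 h at 37 C/5% CO2, pin 23 nL compound in DMSO, incubate at 37 C, read luminescence at 0, 8, 16, 24, 32, 40 h.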

[8] = A CellTox Green Cytotoxicity Assay to monitor cytotoxicity in HEK293 cells - 24 hour (AID 1224875); further: series mostly up to about 77 µM; nearly all actives have a fitted effect of over 45% in size
In short: as §2

[9] = A CellTox Green Cytotoxicity Assay to monitor cytotoxicity in HepG2 cells - 16 hour (AID 1224876); further: nearly all actives have a fitted effect of over 45% in size
In short: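 Cytotoxicity was tracked as dead-cell DNA fluorescence in HepG2 cells treated with test compounds at 37 C; each time-point value comes from one kinetic series spanning 0, 8, 16, 24, 32 and 40 h.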

[10] = qHTS RealTime-Glo MT Cell Viability Assay in HepG2 cells - 32 hour (AID 1224877); further: nearly all actives have a fitted effect of over 55% in size
In short: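 Tox21 10K library screened in qHTS format on HepG2 cells carrying RealTime-Glo reagents. Compounds were added after a 5 h preincubation, and the luminescent signal from continuous culture was measured repeatedly during 40 h treatment.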
On the % scale 0 is the no-effect control and ±100 the full control effect.

O=S(=O)(O)CC(O)CCl (stereo not given)
inactive: outcome [1] | outcome [2] | outcome [3] | Potency [4] | outcome [5] | outcome [6] | max response [7] 5.44% | Potency [8] | Potency [9]

O=CN1CCCCC1
inactive: outcome [1] | outcome [2] | outcome [3] | Potency [4] | outcome [5] | outcome [6] | max response [7] 1.3% | Potency [8] | Potency [9] | outcome [10]

NS(=O)(=O)c1cc2c(cc1C(F)(F)F)NCNS2(=O)=O
inactive: outcome [1] | outcome [2] | outcome [3] | Potency [4] | outcome [5] | outcome [6] | max response [7] 14.4% | Potency [8] | Potency [9] | outcome [10]

C=CCOC(=O)CCCCCCCC
inactive: outcome [1] | outcome [2] | outcome [3] | Potency [4] | outcome [5] | outcome [6] | max response [7] 16% | Potency [8] | Potency [9]

O=C[C@@H](O)[C@H](O)[C@H](O)CO
inactive: outcome [1] | outcome [2] | outcome [3] | Potency [4] | outcome [5] | outcome [6] | max response [7] -1.95%

CCCCN(CCCC)CCCCCCN(CCCC)CCCC
inactive: outcome [1] | outcome [2] | outcome [3] | Potency [4] | outcome [5] | outcome [6] | max response [7] -10.4% | Potency [8] | Potency [9] | outcome [10]

Cc1cc2c(cc1CC(=O)c1sccc1S(=O)(=O)Nc1onc(C)c1Cl)OCO2
inactive: outcome [1] | outcome [2] | outcome [3] | Potency [4] | outcome [5] | outcome [6] | max response [7] 6.15% | Potency [8] | Potency [9] | outcome [10]

CCCCC(CC)COC(=O)CC#N (stereo not given)
inactive: outcome [1] | outcome [2] | outcome [3] | Potency [4] | outcome [5] | outcome [6] | max response [7] 0.0288% | Potency [8] | Potency [9] | outcome [10]

O=Cc1ccccc1S(=O)(=O)O
inactive: outcome [1] | outcome [2] | outcome [3] | Potency [4] | outcome [5] | outcome [6] | max response [7] 7.86% | Potency [8] | Potency [9] | outcome [10]

O=C(O)Cc1ccccc1Oc1ccc(Cl)cc1Cl
inactive: outcome [1] | outcome [2] | outcome [3] | Potency [4] | outcome [5] | outcome [6] | max response [7] 4.29% | Potency [8] | Potency [9]

NC(=O)CC[C@@H](N)C(=O)O
inactive: outcome [1] | outcome [2] | outcome [3] | Potency [4] | outcome [5] | outcome [6] | max response [7] 8.04% | Potency [8] | Potency [9] | outcome [10]

Cc1ccc(N)nc1
inactive: outcome [1] | outcome [2] | outcome [3] | Potency [4] | outcome [5] | outcome [6] | max response [7] 0.353% | Potency [8] | Potency [9] | outcome [10]

O=Cc1ccc(C(=O)O)cc1
inactive: outcome [1] | outcome [2] | outcome [3] | Potency [4] | outcome [5] | outcome [6] | max response [7] 0.978% | Potency [8] | Potency [9] | outcome [10]

CCOC(=O)CC(C(C)=O)C(C)=O
inactive: outcome [1] | outcome [2] | outcome [3] | Potency [4] | outcome [5] | outcome [6] | max response [7] 0.909% | Potency [8] | Potency [9] | outcome [10]

CC(C)CC(O)Cc1ccccc1 (stereo not given)
inactive: outcome [1] | outcome [2] | outcome [3] | Potency [4] | outcome [5] | outcome [6] | max response [7] 1.47% | Potency [8] | Potency [9] | outcome [10]

CCCCN=C(N)N=C(N)N
inactive: outcome [1] | outcome [2] | outcome [3] | Potency [4] | outcome [5] | outcome [6] | max response [7] -14.6% | Potency [8] | Potency [9] | outcome [10]

N=C(N)N1CCc2ccccc2C1
inactive: activity change, negative = cytotoxic [1] 0.854% [at 6.97 µM] | cytotoxicity [2] -7.02% [at 6.97 µM] | activity change, negative = cytotoxic [3] 0.674% [at 6.97 µM] | cytotoxicity increase [4] -5.28% [at 6.97 µM] | activity change, negative = cytotoxicity [5] 1.8% [at 6.97 µM] | viability change, negative = cytotoxic [6] 0.945% [at 6.97 µM] | max response [7] 0.0826% | activity change [8] -12.7% [at 6.97 µM, hits give high values]

C=CCN(CC=C)CC=C
inactive: outcome [1] | outcome [2] | outcome [3] | Potency [4] | outcome [5] | outcome [6] | max response [7] 12.2% | Potency [8] | Potency [9] | outcome [10]

C/C=C/C(=O)CCCC
inactive: outcome [1] | outcome [2] | outcome [3] | Potency [4] | outcome [5] | outcome [6] | max response [7] 0.74% | Potency [8] | Potency [9] | outcome [10]

CCCCCCC(O)CO (stereo not given)
inactive: outcome [1] | outcome [2] | outcome [3] | Potency [4] | outcome [5] | outcome [6] | max response [7] 1.68% | Potency [8] | Potency [9] | outcome [10]

Cc1cc(=O)oc2cc(O[C@@H]3SC[C@@H](O)[C@H](O)[C@H]3O)ccc12
inactive: outcome [1] | outcome [2] | outcome [3] | Potency [4] | outcome [5] | outcome [6] | max response [7] -5.1% | Potency [8] | Potency [9]

CC(C)(Sc1cc(C(C)(C)C)c(O)c(C(C)(C)C)c1)Sc1cc(C(C)(C)C)c(O)c(C(C)(C)C)c1
inactive: outcome [1] | outcome [2] | outcome [3] | Potency [4] | outcome [5] | outcome [6] | max response [7] 3.52% | Potency [8] | Potency [9]

CCC(=O)OCCOc1ccccc1
inactive: outcome [1] | outcome [2] | outcome [3] | Potency [4] | outcome [5] | outcome [6] | max response [7] 5.48% | Potency [8] | Potency [9] | outcome [10]
